The source made the active and inactive calls.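 The calls were made as follows: active = viability loss from added drug above about 55%, and viability with drug at most 40%, in both replicates (limit read from the data, passing the limit was not always enough); inconclusive = both conditions met in only one replicate; inactive = neither replicate meets both conditions.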
test: reversal of MRP1-mediated doxorubicin resistance, pilot screen, H69AR cells, doxorubicin co-treatment (AID 601); conditions: H69AR cells + 2 uM doxorubicin, CellTiter-Glo, 72 h; at 10 µM; stronger effect = higher value

SMILES	differential viability (reversal)
O=C(CNC(=O)c1cccs1)NCCN1CCN(c2ccccc2F)CC1	12.1% (inactive)
Cc1ccc(Cn2ccc(NC(=O)c3noc4c3CCCC4)n2)cc1	23.6% (inactive)
COc1cc(NC(=O)c2cc(-n3cnnc3)ccc2Cl)cc(OC)c1	19.9% (inactive)
COC(=O)c1ccccc1NC(=O)c1ccc(-c2ccccc2F)o1	7.71% (inactive)
O=C(CN1C(=O)CCS(=O)(=O)c2ccccc21)NCc1ccc(F)cc1	3.11% (inactive)
Cc1c(O)c(CN2CCCC(C)C2)cc2c3c(c(=O)oc12)CCC3 (centres undefined)	-2.96% (inactive)
CC1(C)NC(=O)N(CC(O)CN2CCCCC2)C1=O (centres undefined)	-2.85% (inactive)
CCCOc1ccc(N2C(=O)CC(NCCCN3CCC(C(N)=O)CC3)C2=O)cc1 (centres undefined)	-3.32% (inactive)
Cc1ccc(Nc2nnns2)cc1C	10.1% (inactive)
COc1ccc(S(=O)(=O)N2CCC(C(=O)NCc3ccco3)CC2)cc1	-1.91% (inactive)
C=C(CC)C(=O)c1ccc(OCC(=O)O)c(Cl)c1Cl	0.86% (inactive)
Cc1cccc(OCC(=O)Nc2ccccc2N2CCN(C(=O)C(C)C)CC2)c1C	2.79% (inactive)
O=C(NC1CC1)c1cccc(Nc2ccc(-c3ccc4c(c3)OCCO4)nn2)c1	-12% (inactive)
CNCCCC12CCC(c3ccccc31)c1ccccc12	6.27% (inactive)
Cc1ccccc1C(=O)N1CCC(C(=O)Nc2ccc(S(=O)(=O)N3CCCC3)cc2)CC1	-3.87% (inactive)
CC(=O)c1cc(-c2ccccc2)n(CC(=O)N2CCN(C3CCCC3)CC2)c1C	-0.095% (inactive)
CCOc1ccccc1N1C(=O)CC(Sc2ncccc2C(=O)O)C1=O (centres undefined)	12.7% (inactive)
Clc1ccccc1-c1nnc2sc(-c3ccccn3)nn12	8.48% (inactive)
COc1ccc(Cl)c(N2CCN(CCCNC(=O)Nc3ccc(C)cc3)CC2)c1	-14.9% (inactive)
COc1ccc(Cl)cc1N1CCN(CCNC(=O)Nc2ccccc2C)CC1	-22.7% (inactive)

SMILES	differential viability (reversal)
C=CCn1c(Cc2csc(N)n2)nnc1SCC(=O)OCC	-4.66% (inactive)
COc1cc2nc(N3CCN(C(=O)C4COc5ccccc5O4)CC3)nc(N)c2cc1OC (centres undefined)	-15.4% (inactive)
CC(=O)Nc1ccc(S(=O)(=O)N2CCN(Cc3ccncc3)CC2)cc1	18.1% (inactive)
C[C@]12CC[C@@H]3c4ccc(OC(=O)c5ccccc5)cc4CC[C@H]3[C@@H]1CC[C@@H]2O	-9.02% (inactive)
CCN(c1ccccc1)S(=O)(=O)c1ccc(F)cc1C	7.2% (inactive)
CC(=O)Nc1cccc(NC(=O)CSc2nnnn2C)c1	10.2% (inactive)
COc1ccccc1N1CCN(Cc2nc(N)nc(Nc3ccc(C)c(Cl)c3)n2)CC1	-26.3% (inactive)
COc1cccc(-c2cc(C(=O)Nc3cc(C)n(Cc4ccc(Cl)cc4)n3)no2)c1	-6.4% (inactive)
CC(=O)C(Sc1ncnc2c1nnn2-c1ccc(F)cc1)C(=O)N(C)C (centres undefined)	-12.3% (inactive)
Cc1ccccc1NS(=O)(=O)c1ccc(NC(=O)c2ccco2)cc1	-0.49% (inactive)
Cc1cc(-n2c(C)cc(C(=O)CSc3nnnn3-c3ccc(Cl)cc3)c2C)no1	4.86% (inactive)
c1ccc(OCCOc2ncnc3sccc23)cc1	7% (inactive)
CNCCCN1c2ccccc2CCc2ccccc21	14.6% (inactive)
O=S(=O)(c1ccc(Oc2ccc(-c3nnco3)cc2)nc1)N1CCC(Cc2ccccc2)CC1	-8.52% (inactive)
COc1cccc(CN2C(=O)C3(C(C#N)=C(N)OC4=C3C(=O)CCC4)c3ccccc32)c1 (centres undefined)	-2.01% (inactive)
COC(=O)Nc1nc2ccc(Sc3ccccc3)cc2[nH]1	-13.4% (inactive)
CC(C)c1ccc(-c2nc(N3CCOCC3)[nH]c(=O)c2C#N)cc1	1.58% (inactive)
COc1ccc2oc(C)c(C(=O)Cn3ccnc3)c2c1	-2.3% (inactive)
O=C(CCN1CCOCC1)Nc1ccc2c(c1)CCC2	6.83% (inactive)

Source: PubChem BioAssay
